Measurements taken from PubChem BioAssay AID1159580 (chemical genetic matrix, 2015).
The campaign covered roughly 5,500 compounds. About 2,000 (36%) were called active. Another 18% or so got no clear call; they are omitted. Cut-off read from the data, not from the text of the source: active = normalized growth mostly below about 0.91 (no sharp cut-off); inconclusive = no clear call, values can overlap the other calls; inactive = mostly above about 0.92. This is one part of the list.

Assay: chemical genetic growth profiling, strain panel (AID 1159580);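 note: tested at 20 µM; growth read once vehicle control cultures reached saturation at 30 °C; 1 = growth at the plate median or of vehicle wells; lower values mean less growth of the strain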
Settings: growth OD

Measured: normalized growth

COc1cc(-c2coc3cc(O[C@@H]4O[C@H](CO)[C@@H](O)[C@H](O)[C@H]4O)c(OC)c(O)c3c2=O)cc(O)c1OC
inactive: S. cerevisiae deletion strains, locus YJR066W, strain TOR1, stronger effect = lower value 0.988 | S. cerevisiae deletion strains, locus YKL009W, strain mrt4, stronger effect = lower value 1.02 | S. cerevisiae deletion strains, locus YKL068W, stronger effect = lower value 0.995 | S. cerevisiae deletion strains, locus YKL085W, strain MDH1 (second series), stronger effect = lower value 0.997 | S. cerevisiae deletion strains, locus YKL085W, strain MDH1, stronger effect = lower value 0.997 | S. cerevisiae deletion strains, locus YKL160W, strain elf1, stronger effect = lower value 0.993 | S. cerevisiae deletion strains, locus YKR001C, strain vps1, stronger effect = lower value 1.01 | S. cerevisiae deletion strains, locus YKR026C, strain gcn3, stronger effect = lower value 0.997 | S. cerevisiae deletion strains, locus YKR091W, strain srl3, stronger effect = lower value 1 | S. cerevisiae deletion strains, locus YLL001W, strain dnm1, stronger effect = lower value 0.965 | S. cerevisiae deletion strains, locus YLL026W, stronger effect = lower value 0.995 | S. cerevisiae deletion strains, locus YLL041C, strain sdh2, stronger effect = lower value 1 | S. cerevisiae deletion strains, locus YLR027C, strain aat2, stronger effect = lower value 0.997 | S. cerevisiae deletion strains, locus YLR039C, strain RIC1, stronger effect = lower value 1.02 | S. cerevisiae deletion strains, locus YLR058C, strain SHM2, stronger effect = lower value 1.01 | S. cerevisiae deletion strains, locus YLR102C, strain apc9, stronger effect = lower value 0.994 | S. cerevisiae deletion strains, locus YLR113W, strain HOG1, stronger effect = lower value 0.975 | S. cerevisiae deletion strains, locus YLR221C, strain rsa3, stronger effect = lower value 0.993 | S. cerevisiae deletion strains, locus YLR258W, strain gsy2, stronger effect = lower value 0.984 | S. cerevisiae deletion strains, locus YLR262C, strain YPT6 (second series), stronger effect = lower value 1 | S. cerevisiae deletion strains, locus YLR262C, strain YPT6, stronger effect = lower value 1 | S. cerevisiae deletion strains, locus YLR268W, strain sec22, stronger effect = lower value 1.03 | S. cerevisiae deletion strains, locus YLR320W, strain mms22, stronger effect = lower value 0.986 | S. cerevisiae deletion strains, locus YLR330W, strain CHS5, stronger effect = lower value 1.01 | S. cerevisiae deletion strains, locus YLR342W, strain FKS1 (second series), stronger effect = lower value 1.05 | S. cerevisiae deletion strains, locus YLR342W, strain FKS1, stronger effect = lower value 0.994 | S. cerevisiae deletion strains, locus YLR357W, strain rsc2, stronger effect = lower value 0.956 | S. cerevisiae deletion strains, locus YLR370C, strain arc18, stronger effect = lower value 1 | S. cerevisiae deletion strains, locus YLR371W, strain rom2, stronger effect = lower value 1.01 | S. cerevisiae deletion strains, locus YLR384C, strain iki3, stronger effect = lower value 0.988 | S. cerevisiae deletion strains, locus YLR418C, strain cdc73, stronger effect = lower value 1.02 | S. cerevisiae deletion strains, locus YML016C, strain PPZ1, stronger effect = lower value 0.981 | S. cerevisiae deletion strains, locus YML032C, strain rad52, stronger effect = lower value 1.01 | S. cerevisiae deletion strains, locus YML120C, strain ndi1, stronger effect = lower value 0.99 | S. cerevisiae deletion strains, locus YML124C, strain tub3, stronger effect = lower value 0.99 | S. cerevisiae deletion strains, locus YMR058W, strain fet3, stronger effect = lower value 0.998 | S. cerevisiae deletion strains, locus YMR078C, strain ctf18, stronger effect = lower value 0.981 | S. cerevisiae deletion strains, locus YMR125W, strain sto1, stronger effect = lower value 0.99 | S. cerevisiae deletion strains, locus YMR129W, stronger effect = lower value 0.996 | S. cerevisiae deletion strains, locus YMR205C, strain PFK2, stronger effect = lower value 0.981 | S. cerevisiae deletion strains, locus YMR223W, strain ubp8, stronger effect = lower value 1 | S. cerevisiae deletion strains, locus YMR231W, strain pep5, stronger effect = lower value 0.997 | S. cerevisiae deletion strains, locus YMR307W, strain GAS1, stronger effect = lower value 1.04 | S. cerevisiae deletion strains, locus YNL067W, strain RPL9B, stronger effect = lower value 0.994 | S. cerevisiae deletion strains, locus YNL071W, strain lat1, stronger effect = lower value 1.01 | S. cerevisiae deletion strains, locus YNL128W, strain TEP1, stronger effect = lower value 1.01 | S. cerevisiae deletion strains, locus YNL183C, strain NPR1, stronger effect = lower value 0.962 | S. cerevisiae deletion strains, locus YNL209W, strain ssb2, stronger effect = lower value 0.989 | S. cerevisiae deletion strains, locus YNL233W, strain BNI4, stronger effect = lower value 1 | S. cerevisiae deletion strains, locus YNL248C, strain rpa49, stronger effect = lower value 0.988 | S. cerevisiae deletion strains, locus YNL250W, strain rad50, stronger effect = lower value 0.964 | S. cerevisiae deletion strains, locus YNL271C, strain bni1, stronger effect = lower value 0.978 | S. cerevisiae deletion strains, locus YNL298W, strain CLA4, stronger effect = lower value 0.989 | S. cerevisiae deletion strains, locus YNL307C, strain MCK1, stronger effect = lower value 0.99 | S. cerevisiae deletion strains, locus YNL322C, strain KRE1 (second series), stronger effect = lower value 0.977 | S. cerevisiae deletion strains, locus YNR049C, strain mso1, stronger effect = lower value 1.01 | S. cerevisiae deletion strains, locus YNR052C, strain pop2, stronger effect = lower value 0.964 | S. cerevisiae deletion strains, locus YOL012C, strain htz1 0.807 | S. cerevisiae deletion strains, locus YOL147C, strain pex11, stronger effect = lower value 1.01 | S. cerevisiae deletion strains, locus YOR001W, strain rrp6, stronger effect = lower value 0.948 | S. cerevisiae deletion strains, locus YOR061W, strain CKA2, stronger effect = lower value 0.999 | S. cerevisiae deletion strains, locus YOR069W, strain VPS5, stronger effect = lower value 0.986 | S. cerevisiae deletion strains, locus YOR070C, strain gyp1, stronger effect = lower value 1.01 | S. cerevisiae deletion strains, locus YOR080W, strain dia2, stronger effect = lower value 0.988 | S. cerevisiae deletion strains, locus YOR083W, strain WHI5, stronger effect = lower value 1.02 | S. cerevisiae deletion strains, locus YOR106W, strain vam3, stronger effect = lower value 0.98 | S. cerevisiae deletion strains, locus YOR136W, strain idh2, stronger effect = lower value 0.992 | S. cerevisiae deletion strains, locus YOR144C, strain elg1, stronger effect = lower value 0.996 | S. cerevisiae deletion strains, locus YOR184W, strain ser1, stronger effect = lower value 1.05 | S. cerevisiae deletion strains, locus YOR231W, strain MKK1, stronger effect = lower value 1.05 | S. cerevisiae deletion strains, locus YOR265W, strain rbl2, stronger effect = lower value 1.01 | S. cerevisiae deletion strains, locus YOR270C, strain vph1, stronger effect = lower value 1.02 | S. cerevisiae deletion strains, locus YOR290C, strain snf2, stronger effect = lower value 1 | S. cerevisiae deletion strains, locus YOR316C, strain cot1, stronger effect = lower value 0.985 | S. cerevisiae deletion strains, locus YPL051W, strain arl3, stronger effect = lower value 0.961 | S. cerevisiae deletion strains, locus YPL055C, strain LGE1, stronger effect = lower value 1.05 | S. cerevisiae deletion strains, locus YPL078C, strain atp4, stronger effect = lower value 0.993 | S. cerevisiae deletion strains, locus YPL106C, strain sse1, stronger effect = lower value 0.962 | S. cerevisiae deletion strains, locus YPL240C, strain hsp82, stronger effect = lower value 1 | S. cerevisiae deletion strains, locus YPL256C, strain CLN2, stronger effect = lower value 1.02 | S. cerevisiae deletion strains, locus YPR119W, strain clb2, stronger effect = lower value 0.982 | S. cerevisiae deletion strains, locus YPR141C, strain kar3, stronger effect = lower value 0.977 | S. cerevisiae deletion strains, locus YPR163C, strain tif3, stronger effect = lower value 0.986 | S. cerevisiae deletion strains, locus YPR167C, strain met16, stronger effect = lower value 0.993 | S. cerevisiae deletion strains, strain wtn01, stronger effect = lower value 1.01 | S. cerevisiae strains, strain wild type, stronger effect = lower value 1.01
